# Compound activity: PubChem BioAssay, Broad Institute
# Many of the other results were omitted from the sample, so hits are more common in it than they were.
# DENV2 CPE rescue – inhibitors of DENV2 cytopathic effect, primary screen, cell-based, plate reader, single concentration; DENV2-infected cells, cytopathic effect rescue; CPE inhibition, % at 9.99 µM; actives 1.7% (n = 350,000); AID 651640, 2012; in the data active means CPE inhibition above about 20%, passing the limit was not always enough; inconclusive means no clear call, values can overlap the other calls; tested in BHK-21 cells;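 further: 0% = median of neutral control wells and 100% = median of positive control wells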
# N-glyco inh – increase of ERlucT glycosylation luciferase signal, primary screen, N-linked glycosylation inhibitor project, D54 ERlucT cells, luminescence, set 2; reporter increase, % at 12.5 µM; D54 ERlucT glycosylation luciferase reporter, 24 h; percent of 100 nM tunicamycin response; AID 588692, 2011; actives 0.23% (n = 360,000);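 active means mean luciferase reporter signal, scaled so untreated is 0 and the glycosylation-blocking control 100, at or above a set limit in every replicate; inconclusive means mean reaches the limit but not every replicate does; inactive means mean below the limit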;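 further: luciferase carries N-glycosylation sites so blocking glycosylation raises the light; 0% = median of neutral control wells and 100% = median of 100 nM tunicamycin wells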
# Rtt109 HAT inh – inhibitors of C. albicans Rtt109/Vps75 HAT, primary screen, biochemical, ThioGlo CoA-SH fluorescence, plate reader; Histone acetyltransferase RTT109 (Candida albicans (strain SC5314 / ATCC MYA-2876)), …; purified Rtt109/Vps75, 4 h; inhibition, % at 34.9 µM; actives 0.16% (n = 330,000);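 active means inhibition of at least 50% in every replicate; inconclusive means best replicate reaches 50% inhibition but some replicates fall short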
# Target sequence (Q5AAJ8 whole entry, looked up): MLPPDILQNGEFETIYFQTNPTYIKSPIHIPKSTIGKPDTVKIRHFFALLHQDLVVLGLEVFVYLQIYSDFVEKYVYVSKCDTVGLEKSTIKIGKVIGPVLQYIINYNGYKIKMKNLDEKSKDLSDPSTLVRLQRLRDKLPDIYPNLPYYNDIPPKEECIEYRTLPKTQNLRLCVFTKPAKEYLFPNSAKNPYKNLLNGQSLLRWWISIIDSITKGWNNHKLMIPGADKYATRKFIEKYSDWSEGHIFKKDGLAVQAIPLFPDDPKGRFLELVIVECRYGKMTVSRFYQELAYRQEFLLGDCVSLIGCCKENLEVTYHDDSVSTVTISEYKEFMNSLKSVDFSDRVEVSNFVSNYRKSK
# PglD inh – C. jejuni PglD acetyltransferase inhibitors, primary screen, biochemical, DTNB colorimetric, single point | UDP-N-acetylbacillosamine N-acetyltransferase PglD (Campylobacter jejuni) | purified PglD enzyme, DTNB colorimetric CoA detection | inhibition, % at 12.5 µM | actives 0.098% (n = 360,000) | AID 602405, 2012; in the data active means inhibition above about 16%, passing the limit was not always enough; inconclusive means no clear call, values can overlap the other calls
# * hit, by the source's call; ? = inconclusive; . = no result shown; ! = repeats disagree.
SMILES,DENV2 CPE rescue,N-glyco inh,Rtt109 HAT inh,PglD inh
COC(=O)[C@@H]1C[C@H]2CC[C@H](O)C[C@H]2N1Cc1ccc(C(F)(F)F)cc1,61*,4,-3,0
CC(C)NC(=O)N(C)C[C@H]1Oc2ccc(NC(=O)Cc3ccccc3)cc2C(=O)N([C@H](C)CO)C[C@@H]1C,52*!,0,1,-1
CN1c2ccc(-c3ccccc3F)cc2[C@@H]2[C@@H](CCN2C(=O)NC2CCCCC2)[C@H]1CO,-4,.,.,.
C[C@H](CO)N1C[C@H](C)[C@@H](CN(C)Cc2ccc(C(F)(F)F)cc2)Oc2ccc(NC(=O)Cn3cnnn3)cc2C1=O,-3,.,.,-19
COc1ccc(CN(C)C[C@H]2OCCCC[C@@H](C)Oc3ccc(NC(=O)Nc4c(C)noc4C)cc3C(=O)N([C@H](C)CO)C[C@@H]2C)cc1,11,.,.,6
O=C1NC(Cc2ccc(O)cc2)c2nc3ccccc3c(=O)n2-c2ccccc21 (stereo not drawn),39*,.,.,.
C[C@@H]1CCCCO[C@H](CN(C)C(=O)CCCN(C)C)[C@@H](C)CN([C@H](C)CO)C(=O)c2cc(NC(=O)CCCN(C)C)ccc2O1,20*,.,.,.
Cc1cc(-c2nnc3n2N=C(c2ccccc2)CS3)n[nH]1,3,3,1,-3
CCOC(=O)[C@H]1[C@H]2COc3ccc(Br)cc3[C@@H]2N2C(=O)CN(Cc3ccco3)C(=O)[C@@]12C,50*,-3,0,-3
COc1ccc(NC(=O)Nc2ccc3c(c2)C(=O)N([C@H](C)CO)C[C@H](C)[C@H](CN(C)C(=O)NC(C)C)OCCCC[C@H](C)O3)cc1,33*,.,.,-2
CN(C)CCCN=c1cc(-c2ccccc2)oc2ccc(Cl)cc12,20,10,5,.
C[C@H]1CN([C@@H](C)CO)C(=O)c2cc(NC(=O)C3CC3)ccc2O[C@H]1CN(C)S(=O)(=O)c1cccs1,36*,.,.,-1
O=C1NC[C@H](Cc2ccccc2)N(C[C@@H]2CCCN2C[C@H](Cc2ccc(O)cc2)N2C[C@H](Cc3ccc(O)cc3)N(CCc3ccccc3)C(=O)C2=O)C1=O,1,.,.,.
COc1ccc(S(=O)(=O)Nc2ccc3c(c2)C(=O)N([C@H](C)CO)C[C@H](C)[C@@H](CN(C)Cc2ccc(C(=O)O)cc2)OCCCC[C@@H](C)O3)cc1,33*,.,.,9
COc1ccc(CCN=C(N)C(C)c2ccccc2)cc1OC (stereo not drawn),-3,3,13,0
Cn1nc(C(=O)N2CCC(C(N)=O)CC2)c2c1-c1ccccc1SC2,25*,-1,-4,-1
O=C(CSc1ncnc2c1oc1ccccc12)Nc1cccc(Cl)c1,.,1,7,3
CCOC1=C2CN(S(=O)(=O)c3ccc(C)cc3)C(c3ccc(CC)cc3)CC2N(S(=O)(=O)c2ccc(C)cc2)C(c2ccc(CC)cc2)C1 (stereo not drawn),-5,.,.,.
CO[C@H]1CN(C)C(=O)c2cc(NC(=O)c3ccccc3F)ccc2OC[C@H](C)N(C(C)=O)C[C@H]1C,.,.,.,-1
COc1cccc2sc3cc(C#Cc4ccccn4)ccc3c(=O)c12,-13,0,17,1
CCOC(=O)C1=C(C)Nc2ccccc2S1,4,-5,51*,0
COc1cccc(C(=O)Nc2ccc3c(c2)OC[C@H](C)NC[C@H](C)[C@@H](OC)CN(C)C3=O)c1,25*,.,.,.
Cc1ccc(S(=O)(=O)N(C)C[C@H]2OCCCC[C@@H](C)Oc3ccc(NS(C)(=O)=O)cc3C(=O)N([C@@H](C)CO)C[C@H]2C)cc1,9,.,.,-1
COc1cc(C2CC(=O)Oc3c(C(CCN4CCCC(C)C4)c4ccc(N(C)C)cc4)c(OC)cc(OC)c32)cc(OC)c1OC (stereo not drawn),51*,-2,22,5
O=C1NC[C@@H](CCCCN2CCN(CCc3ccc(O)cc3)C(=O)C2=O)N(Cc2ccccc2)C1=O,87*,.,.,.
SMILES,DENV2 CPE rescue,N-glyco inh,Rtt109 HAT inh,PglD inh
Cc1ccc(-c2nn3c(C)nnc3c3ccccc23)cc1S(=O)(=O)NCc1ccccc1,.,7,-4,-4
CCC(=O)N1C[C@@H](C)[C@@H](OC)CN(C)C(=O)c2ccc(NC(=O)Nc3ccc(Cl)cc3)cc2OC[C@H]1C,80*,.,.,-2
C[C@H]1O[C@@H](n2cc(F)c(=O)[nH]c2=O)[C@H](O)[C@@H]1O,7,0,9,2
O=C(Nc1ccc2c(c1)[C@@H]1C[C@H](CC(=O)N3CCCCC3)O[C@@H](CO)[C@@H]1O2)NC1CCCCC1,32*,.,.,.
COc1ccc(NC(=O)N(C)C[C@H]2Oc3c(NC(=O)c4nc5ccccc5s4)cccc3C(=O)N([C@@H](C)CO)C[C@H]2C)cc1,32*!,-2,-3,-1
O=C(C[C@H]1C=C[C@@H](NC(=O)c2ccc(F)cc2)[C@H](CO)O1)NCCc1ccccc1,-1,.,.,-1
Cc1noc(C)c1NC(=O)N(C)C[C@@H]1Oc2ccc(NC(=O)NC3CCCCC3)cc2CC(=O)N([C@H](C)CO)C[C@H]1C,32*,.,.,9
Cc1noc(C)c1S(=O)(=O)N(C)C[C@@H]1OCCCC[C@@H](C)Oc2ccc(NS(=O)(=O)c3ccc(Cl)cc3)cc2C(=O)N([C@H](C)CO)C[C@H]1C,31*,.,.,-5
O=C(NCc1ccccc1)C1=C[C@H](c2ccc3c(c2)OCO3)C[C@H](OCc2ccc(CO)cc2)O1,10,0,7,2
COc1cc(F)c(C2=CC(=O)C[C@H](c3ccc4c(c3)OCO4)C2)cc1F,20,-1,-1,-1
CC1CCC(C(C)C)C(OCC(O)CNC(C)c2ccccc2)C1 (stereo not drawn),.,-8,15,.
